Publication PMC12136788
Numbering of substitutions follows the chain as printed. The full ranking holds about 5,800 sequences; the median of “enrichment r” is about 0.68, and the highest 2% start at about 11. For the sample, the highest values were picked, then their nearest neighbours and some sequences at random.

T1: UNK ZnF1-6 (called full-length) (human, UniProt Q9C0B0 30-357)
T1 sequence: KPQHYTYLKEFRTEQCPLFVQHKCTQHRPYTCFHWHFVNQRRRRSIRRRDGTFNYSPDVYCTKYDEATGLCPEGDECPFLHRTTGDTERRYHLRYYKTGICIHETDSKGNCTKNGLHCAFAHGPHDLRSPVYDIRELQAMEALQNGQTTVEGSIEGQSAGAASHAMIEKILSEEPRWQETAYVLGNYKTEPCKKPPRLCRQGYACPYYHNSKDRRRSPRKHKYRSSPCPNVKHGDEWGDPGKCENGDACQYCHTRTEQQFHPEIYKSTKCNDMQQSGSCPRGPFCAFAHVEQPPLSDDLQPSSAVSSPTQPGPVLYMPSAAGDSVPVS

B1: chr12:104760787:104760888:+|3pUTR|ENSG00000171310|unk|FALSE|unique (ssRNA)
RNA: GGGAGUUCUACAGUCCGACGAUCUUCUUUUCUAAUGGCAUUGAAACUUUAAAAAAAAUGGAUUCAACUGUUUUUGCAGAAUGUAGAAAGUAUUCUGUGUCCUUGGUUAAAGAAAUCCACUUGUGAAGUGUGCCUGGAAAAUGACAACAGAGGAUUGAGCAUCA
B2: chr2:227556236:227556337:+|3pUTR|ENSG00000173744|msi1|FALSE|bound_elsewhere (ssRNA)
RNA: GGGAGUUCUACAGUCCGACGAUCUGUUGAAUGCCUUUUUGCAAUGAUGACUGAGUUGUUAUCAUAGUAUUUUAAAACCUGUAUAGUGUUUUAGACUUGUUAAAACAUUGCUGUCUAGUGUACAUCUAGCUAAAAGUGUGGUUUCAACAGAGGAUUGAGCAUCA
B3: chr7:111727939:111728040:-|3pUTR|ENSG00000128512|unk|total|mutant (ssRNA)
RNA: GGGAGUUCUACAGUCCGACGAUCAAGUGGUAAACCGUGAUAAAGACUCCUUUUGUACCUUUUUAUGUUCACUUUUUUUUAUACCGUUUAAUCUUAAAACCAAUACGAUAUUGUCAAACGAUACAAUGUGUGACAAUGUUGUAUCAACAGAGGAUUGAGCAUCA
B4: chr6:11183298:11183399:-|3pUTR|ENSG00000111859|msi1|total|mutant (ssRNA)
RNA: GGGAGUUCUACAGUCCGACGAUCACAUUUCACAUUUUUAAAACCAAAUGUUCAAUCUGUAUUACUCUUUGCCGUCUUGUAUGCCGAGGCUAUUUUUAAAUCAUUAAAUUUUCCGAUCUCUGUUUUCACCGCCACUGGGUUUUCCAACAGAGGAUUGAGCAUCA
B5: chr7:111727939:111728040:-|3pUTR|ENSG00000128512|unk|FALSE|unique (ssRNA)
RNA: B3 RNA with C34U, C35A, C83U, C84A
B6: chr5:159157431:159157536:-|3pUTR|ENSG00000145860|unk|total|mutant (ssRNA)
RNA: GGGAGUUCUACAGUCCGACGAUCCAAAAAGUGUUUUUCAGACCUCGGUAUUCCUAAUGUGGGAUGUGACUUUAUUUUAUUUUCCGCCGCAAAUUUGGAUGCCGACUGACAGACACCGCUGAAUGUCUUAAUAAAUUUAAAUUUCAACAGAGGAUUGAGCAUCA
B7: chr19:811491:811550:+|3pUTR|ENSG00000011304|msi1_unk|FALSE|overlapping (ssRNA)
RNA: GGGAGUUCUACAGUCCGACGAUCUAGCAAUAUUUCCAGUUGACCAAAUAUUCUAAUCUUUUUUCAUUUAUAUGCAAAAGAAAUAGUUUUAAGUAACUUUUUAUAGCAAGAUGAUACAAUGGUAUGAGUGUAAUCUAAACUUCCCAACAGAGGAUUGAGCAUCA
B8: chr7:123541454:123541562:-|3pUTR|ENSG00000128609|unk|FALSE|unique (ssRNA)
RNA: GGGAGUUCUACAGUCCGACGAUCUCCAUAGUGUCAUUUUAUUUUAGUCAUUAUUGAAUUAUACCAUUUACUCUGUUUUCUUAUAGUCUUAAUUUUAUUAUAUUUUGUUGUUACUGUAUUAUAUUUGAAAACCUUCAAAUUAGACAACAGAGGAUUGAGCAUCA
B9: chr10:117282838:117282939:-|3pUTR|ENSG00000165650|unk|FALSE|bound_elsewhere (ssRNA)
RNA: GGGAGUUCUACAGUCCGACGAUCCCCCUUGUGUUAUUUUUCUUCCUCUUGGUUUUUGAAUUAGUGUUAAAUAGAAUACUGUCUAGAUUCUUAAAAUAUUUUCAUUUCCAUCAUGGUUAUAACAAAUUUGCUGCAUGCCCAAACCAACAGAGGAUUGAGCAUCA
B10: chr17:80395157:80395266:+|3pUTR|ENSG00000173821|unk|FALSE|bound_elsewhere (ssRNA)
RNA: GGGAGUUCUACAGUCCGACGAUCCUUCAAAGCCUUAACUGUCAAAUCUUGCAUUAUCUUGUUUGUACAGAAAUAUACUGGCCUAGCAGAGGCAAAAAAAAAAAAAAUGAAUUUUAUUUUACUUGUCACACCUGUCUUAAUAAACAACAGAGGAUUGAGCAUCA
B11: chr7:123541454:123541562:-|3pUTR|ENSG00000128609|unk|total|mutant (ssRNA)
RNA: B8 RNA with U28C, A29C, U44C, A45C, U83C, A84C, U140C, A141C
B12: ENSG00000033178:stop:overlap|stop_codon|ENSG00000033178|stop_codon|NA|stop_codon (ssRNA)
RNA: GGGAGUUCUACAGUCCGACGAUCCUAUUGAAAUUUAUGGCUGUCCGAAUAUUUGUUUGUUAAUACAUAAGUGUUCUGUAUAUUAGUAUUCUCUUAUCCUUCACAUCCAGCUUUGCUACUCUGUGGCAUUAGACAACUUUUUUCCAACAGAGGAUUGAGCAUCA
B13: chr5:159157431:159157536:-|3pUTR|ENSG00000145860|unk|FALSE|bound_elsewhere (ssRNA)
RNA: B6 RNA with C83U, C84A, C86U, C87A, C101U, C102A, C115U, C116A
B14: chrX:133301433:133301604:-|3pUTR|ENSG00000076716|msi1|total|mutant (ssRNA)
RNA: GGGAGUUCUACAGUCCGACGAUCUUGUUUUUCUUGGGGGAUGGGGUGGGGUGGGAGCCGGCCGAGCUGAGAAUACUACAUCUCCGUGGUGACCUUCCGCCACGUGGGUGAAGUGGCAAAGGCCAUGGCCAUAUCUGUUGUCCCCAACAGAGGAUUGAGCAUCA

These binders were tested against T1, UNK ZnF1-6 (called full-length) (assay: nsRBNS (natural sequence RNA bind-n-seq); RBNS binding buffer (assumed for nsRBNS): 25 mM Tris pH 7.5, 150 mM KCl, 3 mM MgCl2, 0.01% Triton X-100, 500 ug/ml BSA, 20 U/ml SUPERase-In, 4 C; UNK is unkempt and MSI1 is Musashi-1; names of the RNAs are library labels; protein concentration not given here; high values mean tight binding).

Binder	binding signal [enrichment R]
B1	0.431
B2	0.596
B3	2.33
B4	1.08
B5	21.5
B6	0.813
B7	0.832
B8	150
B9	3.48
B10	0.564
B11	17
B12	0.919
B13	11.8
B14	1.2
